Counter-ions that a name gives are not always drawn. Like-named read-outs stand apart in the source and are kept apart here.

Our source for the AC50 values is publication PMC6792352, “Limited Chemical Structural Diversity Found to Modulate Thyroid Hormone Receptor in the Tox21 Chemical Library” (Environmental Health Perspectives, 2019).

For this assay, the system named is thyroid hormone receptor (endogenous TRα and TRβ). Further details: species or system GH3-TRE-Luc (rat pituitary); GH3-TRE-Luc luciferase reporter, antagonist mode against 1 nM T3, loss of signal, qHTS.
[1] abbreviates: read-out: Average AC50 (uM) GH3-TRE-Antag, antagonist mode, 1 nM T3, no GH3 cytotoxicity hit.
The mark [2] stands for this setting: read-out: Average AC50 (uM) GH3-TRE-Antag, antagonist mode, 1 nM T3, no GH3 cytotoxicity hit, Average AC50 (uM) GH3-TRE-Antag, 24 h.

By AC50 is commonly meant the concentration giving half of the maximal activity seen. As for `CC(C)CC(=O)C1C(=O)c2ccccc2C1=O` [2-Isovaleryl-1,3-indanedione], the AC50 under setting [1] was determined as 77.1 µM.
On the same count and under the same terms, in the case of `OC1CCCCCCCCCCC1` [Cyclododecanol] it was 47.7 µM; in that of `Cl/C(=C\n1cncn1)c1ccc(Cl)cc1Cl` [Loreclezole hydrochloride], 18.3 µM.
Same read-out and setting: the figure for `CC(C)(C)C(=O)OCOP(=O)(COCCn1cnc2c(N)ncnc21)OCOC(=O)C(C)(C)C` [Adefovir dipivoxil] is 46.6 µM; for `CC(C)Cc1ccc(C(C)C(=O)O)cc1` (stereo not shown) [Ibuprofen] it is > 50 µM; for `Cn1cc(C(=O)[C@@H]2CCc3nc[nH]c3C2)c2ccccc21` [Ramosetron hydrochloride] it is 40.9 µM.
As for `c1ccc(P(c2ccccc2)c2ccccc2)cc1` [Triphenylphosphine], the AC50 under setting [1] is > 90 µM.
Still for that read-out and setting: in the case of `CCCCCCCCCC=CCC1CC(=O)OC1=O` (stereo not shown) [(2-Dodecenyl)succinic anhydride] it was 74.5 µM.
With `C(COCC1CO1)OCC1CO1` (stereo not shown) [Ethylene glycol diglycidyl ether], the AC50 under setting [1] was found to be 38 µM.
Consider `Oc1ccc2ccc3cccc4ccc1c2c34` [1-Hydroxypyrene], for which the AC50 under setting [1] amounted to 55.7 µM.
On to `CC(C)c1c(C(=O)Nc2ccccc2)c(-c2ccccc2)c(-c2ccc(F)cc2)n1CC[C@@H](O)C[C@@H](O)CC(=O)O` [Atorvastatin], for which, under setting [2], the AC50 is 0.321 µM.
Consider `CCCCCCn1cc[n+](C)c1` [1-Hexyl-3-methylimidazolium hexafluorophosphate], for which the AC50 under setting [2] turned out to be 53.8 µM.
Still for that read-out and setting: in the case of `Nc1ccc2cc3ccc(N)cc3nc2c1` [Proflavin hemisulfate] it was 4.93 µM.
